# GLP-1R inv ag: inverse agonists of human GLP-1 receptor; 1.6% of 410,000 active; P43220; HEK293 GLP-1R CRE-luciferase, luminescence, 24 h; GLP-1R form is constitutively active; Potency, µM (series often up to 38.3 µM), most hits filed as inhibitors; note: nearly all actives have a fitted effect of over 55% in size
# Target sequence (P43220 whole entry, looked up): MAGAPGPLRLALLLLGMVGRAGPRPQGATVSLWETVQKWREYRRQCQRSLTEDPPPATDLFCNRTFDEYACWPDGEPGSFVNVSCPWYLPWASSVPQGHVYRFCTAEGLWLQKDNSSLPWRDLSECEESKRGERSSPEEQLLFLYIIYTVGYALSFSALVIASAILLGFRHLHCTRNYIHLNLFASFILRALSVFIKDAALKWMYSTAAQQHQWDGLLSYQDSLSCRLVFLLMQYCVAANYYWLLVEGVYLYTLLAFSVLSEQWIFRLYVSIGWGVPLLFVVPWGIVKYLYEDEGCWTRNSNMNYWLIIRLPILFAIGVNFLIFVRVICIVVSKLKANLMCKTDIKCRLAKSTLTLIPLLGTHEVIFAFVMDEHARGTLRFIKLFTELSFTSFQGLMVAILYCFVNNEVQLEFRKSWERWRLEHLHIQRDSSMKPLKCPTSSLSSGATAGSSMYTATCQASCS
#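 Stable HEK293 clone (constitutively active GLP-1R + cAMP-response luciferase); 200 cells/uL plated, 12 h pre-culture, compound 24 hr, 37 deg C/5% CO2; detection reagent 12 min RT; luminescence.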
# TGFb inhibitor: inhibitors of TGF-b signaling | Potency, µM (top dose mostly 46.1 µM), actives largely listed as inhibitors | 1.2% of 410,000 active | HepG2 CAGA-GFP TGF-b/SMAD3 reporter, GFP fluorescence, 18 h; TGF-beta stimulated, 500 pg/mL final; note: nearly all actives have a fitted effect of over 65% in size
#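 HEPG2 CAGA-GFP cells (1000/well, DMEM with 1% FBS) were pre-incubated 2 h at 37 degrees C, given compound by pin tool, then stimulated with TGF-beta at 500 pg/mL final for 18 h before per-cell GFP fluorescence imaging.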
# ATXN2 expr inh: ATXN2 expression inhibition; HEK-293 ATXN2-luciferase reporter, luminescence, 24 h; 0.72% of 360,000 active; AID 1745845; Potency, µM (top dose mostly 57 µM), usual class: inhibitors; note: nearly all actives have a fitted effect of over 55% in size
#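 qHTS (up to 57 uM final) was run with 24 h compound exposure of reporter cells at 37 °C. Each well was multiplexed: SteadyGlo luminescence measured ATXN2-luciferase expression after a fluorogenic Gly-Phe-AFC viability readout (25 uM final).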
# GLP1R ag: GLP-1 receptor (human) agonism; P43220; HEK293 GLP-1R CRE-luciferase, luminescence, 4-6 h; cells express a hypersensitive GLP-1R form; Potency, µM (series often up to 45.6 µM), actives largely listed as activators; 0.007% of 380,000 active; AID 624172
# HepG2 tox-1: HepG2 cytotoxicity, counter-screen for TGF-b inhibitors | HepG2 CAGA-GFP viability, ATP luminescence, 18 h | 0.76% of 410,000 active | Potency, µM (series often up to 46.1 µM), usual class: cytotoxic
#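 HepG2 CAGA-GFP cells (1000/well, DMEM with 1% FBS) received compound, then TGF-beta at 500 pg/mL final, and were incubated 18 hours at 37 degrees C. Viability was read by CellTiter-Glo luminescence. Media-only wells were set as complete cell-killing and DMSO as no toxicity.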
# S2 tox: cell viability loss in ATXN counter-screen | Potency, µM (series often up to 56.7 µM), most hits filed as cytotoxic | AID 651635 | S2 cells (HEK-293 line with an ATXN2-luciferase reporter) viability, CellTiter-Fluor protease fluorescence, 24 h | 0.49% of 400,000 active; note: nearly all actives have a fitted effect of over 40% in size
# TGFb confirm: confirmation of TGF-b signaling inhibitors in HepG2 reporter cells | shares compounds with TGFb inhibitor | HepG2 CAGA-GFP TGF-b reporter, GFP fluorescence, 18 h; cells stimulated with TGF-beta, 500 pg/mL | Potency, µM (doses to about 46.1 µM), actives largely listed as inhibitors | 63% of 1,600 active; note: nearly all actives have a fitted effect of over 65% in size
# HepG2 tox-2: toxic to HepG2 cells in TGF-b counterscreen. shares compounds with TGFb inhibitor. HepG2 CAGA-GFP viability, ATP luminescence, 18 h; cells stimulated with TGF-beta, 500 pg/mL. Potency, µM (top dose mostly 46.1 µM), most hits filed as inhibitors. 27% of 1,600 active; note: nearly all actives have a fitted effect of over 70% in size
# TGFb CCL64 inh: orthogonal confirmation of TGF-b inhibitors in CCL64 cells. shares compounds with TGFb inhibitor. CCL64 CAGA-GFP reporter, TGF-b stimulated, GFP fluorescence, 18 h. Potency, µM (top dose mostly 46.1 µM), usual class: inhibitors. 41% of 1,600 active; note: nearly all actives have a fitted effect of over 65% in size
# COP TGFb inh: blocks TGF-b signaling in HepG2 COP reporter. shares compounds with TGFb inhibitor. HepG2 COP-GFP TGF-b reporter, GFP fluorescence, 18 h; cells stimulated by added recombinant TGF-beta. Potency, µM (doses to about 46.1 µM), most hits filed as inhibitors. 3% of 1,600 active; note: nearly all actives have a fitted effect of over 70% in size
# A number is an active result; – = inactive; ? = inconclusive; · = no result shown. Hits are enriched below; roughly 3.7% of the tested compounds scored in any of these assays. Calls come from the whole dose curve; as a rule, active = well fitted curve in the direction sought with a large enough effect; inconclusive = small, poorly fitted or top-dose-only effect, or another doubt; inactive = no such curve, though single readings can be large; an effect the other way counts as inactive or inconclusive.
SMILES,GLP-1R inv ag,TGFb inhibitor,ATXN2 expr inh,GLP1R ag,HepG2 tox-1,S2 tox,TGFb confirm,HepG2 tox-2,TGFb CCL64 inh,COP TGFb inh
CC1CCC(n2c(=S)[nH]c3ccccc3c2=O)CC1 (stereo not drawn),?,–,–,–,–,–,·,·,·,·
Cc1cccc(C)c1NC(=O)CCCSc1nnc(-c2ccc(F)cc2)n1-c1ccccc1,?,7.94µM,–,–,–,–,?,–,?,–
CCc1ccc(NC(=O)COc2ccc(/C=C(/C#N)c3nc4ccccc4[nH]3)cc2OC)cc1,?,2.2µM,4.5µM,–,–,·,?,?,–,–
CCC(C)Oc1cc(-c2ccnc(Nc3cccc(Cl)c3)n2)ccn1 (stereo not drawn),11µM,7.1µM,?,–,–,–,5.8µM,?,6.5µM,–
N#CCSc1nnc(-c2sc3ccccc3c2Cl)o1,?,–,–,–,–,–,·,·,·,·
O=C(CCc1nc2ccccc2s1)N1CCOc2ccc(CN3CCc4sccc4C3)cc2C1,·,·,·,·,·,–,·,·,·,·
CCn1c(-c2ccccc2)c[nH]c1=S,–,–,–,–,–,–,·,·,·,·
COc1ccc(CC(N)c2csc(NC(=O)Nc3ccccc3C(C)C)n2)cc1 (stereo not drawn),–,5.6µM,?,–,–,?,?,?,?,?
CCOc1ccc(N(CC(=O)Nc2ccccc2OCC)S(=O)(=O)c2c(C)noc2C)cc1,?,5µM,·,–,–,–,6.5µM,–,4.1µM,–
Cn1ccc(C(=O)NCC2CCC3(CCN(Cc4ccc(F)cc4F)CC3)O2)n1 (stereo not drawn),·,·,·,·,·,–,·,·,·,·
O=S(=O)(Cc1cc(Cl)nc(-c2ccncc2)n1)c1ccccc1,–,–,–,–,–,–,·,·,·,·
COc1ccccc1OCCNS(=O)(=O)c1ccc2oc3ccccc3c2c1,?,?,–,–,–,–,·,·,·,·
Cc1ccc(NC(=O)c2cc3c(s2)CCCC3)cc1S(=O)(=O)Nc1ccccc1Cl,?,10µM,–,–,–,–,10µM,?,?,–
Cc1ccc(S(=O)(=O)/N=C2\C=C(Nc3ccc(O)cc3)C(=O)c3ccccc32)cc1,4.5µM,1.3µM,6.3µM,–,3.2µM,4µM,1.3µM,2.3µM,5.2µM,?
Cc1cccc(C)c1NC(=O)c1cn(-c2ccccc2)nc1-c1ccccc1,–,–,–,–,–,–,·,·,·,·
COCCN(C)C(=O)c1cnn(-c2ncc3c(n2)-c2ccccc2CCC3)c1C1CC1,·,·,·,·,·,–,·,·,·,·
COc1cccc2c1C(=O)c1c(O)c3c(c(O)c1C2=O)CC(O)(C(C)=O)CC3OC1CC(N(C)C)C(O)C(C)O1 (stereo not drawn),?,0.794µM,?,–,–,?,0.259µM,0.326µM,1.03µM,?
C[C@H]1C[C@@H]2[C@H]([C@@H](O)C[C@@]3(C)[C@H]2CC[C@]3(O)C(=O)COC(=O)CCC(=O)O)[C@@]2(C)C=CC(=O)C=C12,·,·,·,–,·,–,·,·,·,·
